Among the data in ChEMBL document CHEMBL3433997, “St. Jude Leishmania screening dataset” (2016) are inhibition values, retold here.

What all share (assay type): functional
Test [1] deals with Solute carrier family 2, facilitated glucose transporter member 1 (Homo sapiens) (UniProt P11166). The experiment in a line: ST_JUDE_LEISH: Cytotoxicity at 2uM final concentration against transgenic Leishmania Mexicana promastigotes LmGLUT1 that are glucose transport deficient and complemented with the human glucose transporter GLUT1. Activity is measured by DNA content using SYBR green in vitro.
Solute carrier family 2, facilitated glucose transporter member 1 (Homo sapiens), sequence (P11166 whole entry): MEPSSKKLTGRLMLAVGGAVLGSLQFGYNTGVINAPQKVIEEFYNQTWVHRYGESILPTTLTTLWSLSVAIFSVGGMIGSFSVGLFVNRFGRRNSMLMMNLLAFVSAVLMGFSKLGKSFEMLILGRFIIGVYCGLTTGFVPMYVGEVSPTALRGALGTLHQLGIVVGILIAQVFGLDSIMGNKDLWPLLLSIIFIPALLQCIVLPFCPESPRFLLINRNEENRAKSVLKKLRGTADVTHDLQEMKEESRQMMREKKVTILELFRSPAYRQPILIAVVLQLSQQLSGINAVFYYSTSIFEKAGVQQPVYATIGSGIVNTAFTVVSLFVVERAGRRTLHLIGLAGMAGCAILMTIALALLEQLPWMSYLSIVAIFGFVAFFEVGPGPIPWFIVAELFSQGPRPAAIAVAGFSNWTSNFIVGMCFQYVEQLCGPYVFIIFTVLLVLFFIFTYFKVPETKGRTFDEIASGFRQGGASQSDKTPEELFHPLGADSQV

Test [2] concerns the target Hexose transporter 1 (Plasmodium falciparum) (UniProt O97467). In words: ST_JUDE_LEISH: Cytotoxicity at 2uM final concentration against transgenic Leishmania Mexicana promastigotes LmPfHT that are glucose transport deficient and complemented with the Plasmodium falciparum hexose transporter. Activity is measured by DNA content using SYBR green in vitro.
The target of test [3] is Glucose transporter (Leishmania mexicana) (UniProt O61059). The experiment in a line: ST_JUDE_LEISH: Cytotoxicity at 2uM final concentration against transgenic Leishmania Mexicana promastigotes LmGT2 that are glucose transport deficient and complemented with the L. Mexicana glucose transporter 2. Activity is measured by DNA content using SYBR green in vitro.

A word on the inhibition: it is the change of the read-out against control, counted positive when it falls.

For the compound `C=Cc1c(C2CCN(CCCCNC(=O)c3ccc(-c4ccc(C#N)cc4)cc3)CC2)ccc2c1CCCC2`, the inhibition in test [1] was 1.77%; in test [2], 4.14%; in test [3], 1.54%.

Consider `Cc1cc(NC(=O)CCCN2CCN(c3cccc(Cl)c3Cl)CC2)ccc1N1CCN(C(C)C)CC1`, for which the inhibition in test [1] was found to be 9.52%; in test [2] it was 5.3%; in test [3] it was 4.97%.

As for `CC(C)(C)c1nn(-c2ccccc2)c2[nH]c(=O)c(CNCCc3ccccc3)cc12`, the inhibition in test [1] was 0.22%; in test [2], -1.47%; in test [3], -1.89%.

As to `CCc1nc(N)nc(N)c1-c1ccccc1`, the values for the inhibition in test [1], in test [2] and in test [3] were 2.31%, 2.67% and 3.69%, respectively.

As for `Cc1cccc(Nc2nc3nonc3nc2Nc2cccc(Cl)c2Cl)c1C`, the inhibition in test [1] was found to be 9.75%; in test [2], 7.64%; in test [3], 7.5%.

Regarding `CCOc1ccc(C(C)NC(=O)C2COc3ccccc3O2)cc1OCC` (stereo unspecified), the inhibition in test [1] came out at 2.23%; in test [2], 1.59%; in test [3], 2.93%.

As to `Cc1cccc2nc(-c3cccc(-c4ccc(CN5CCC(C(N)=O)CC5)cc4)c3)[nH]c12`, the inhibition in test [1] was 9.22%; in test [2], 9.68%; in test [3] it was 9.06%.

With `CN1CCC(C(=O)Nc2ccc(-c3ccc(-c4nc5ccccc5[nH]4)cc3)cc2)CC1`, the values for the inhibition in test [1], in test [2] and in test [3] were 2.95%, 1.48% and 0.83%, respectively.

`COc1ccc2[nH]ccc(=NN=Cc3cccc(F)c3)c2c1`: the inhibition stood at 1.01% in test [1], 2.87% in test [2] and 0.07% in test [3].

As to `CC(C)NCc1cccc(-c2ccc(NS(=O)(=O)c3cccc4cccnc34)cc2)c1`, the inhibition is 13.8% in test [1], 8.78% in test [2] and -2.82% in test [3].

For the compound `O=C(Nc1cc(Cl)cc(Cl)c1)c1cc(Cl)c(=O)n(Cc2cccc(Cl)c2)c1`, the inhibition in test [1] was 3.25%; in test [2], -1.14%; in test [3], -1.24%.

With `FC(F)(F)Oc1cccc(CNc2noc(-c3sccc3Br)n2)c1`, the inhibition worked out at 2.52% in test [1], 2.93% in test [2] and 0.8% in test [3].

Take `Cc1cc(=NN=Cc2ccc(F)cc2)c2ccc(C(F)(F)F)cc2[nH]1`: the inhibition was 3% in test [1], 4.59% in test [2] and 1.74% in test [3].

Take `COc1ccc(NC(=O)Nc2cccc(-c3ccc(-c4nc5cc(C(F)(F)F)ccc5[nH]4)cc3)c2)cc1`: the inhibition is 0.43% in test [1], -0.19% in test [2] and -2.91% in test [3].

Regarding `N#CN1CC[C@@H](NS(=O)(=O)Cc2ccc(Cl)c(Cl)c2)C1`, the inhibition is 5.72% in test [1], 4.08% in test [2] and 4.15% in test [3].

`O=C(NCCCCCN1CCC(c2c[nH]c3ccccc23)CC1)Nc1cccc(Cl)c1`: the inhibition in test [1] came to 2.7%; in test [2], 0.53%; in test [3], 0.16%.

On to `Cn1ccnc1-c1nc2ccccn2c1NCC(=O)Nc1ccccc1N1CCCCC1`, for which the figures for the inhibition in test [1], in test [2] and in test [3] were -1.68%, -2.15% and 0.02%, respectively.
